# Laboratory results reported in PubChem BioAssay.
# The source made the active and inactive calls.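 How the source made its calls, unless noted: active means normalized viability below 100% at a tested concentration; inactive means the rest.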
# Columns and labels:
# [1] = P. berghei load reduction in hepatocytes – cell-based, HepG2, luciferase luminescence, HepG2 viability, primary screen (AID 624349; in the data active means parasite load remaining mostly below about 12%, no sharp cut-off; inactive means mostly above about 10%;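 further: 100% = mean of DMSO negative control wells on the same plate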); conditions: P. berghei liver stage in HepG2, luciferase luminescence, concentration not given here; parasite load remaining: stronger effect = lower value; viability: measured here: HepG2 viability without parasites
# [2] = Wnt pathway potentiators raising nuclear beta-catenin – imaging, WNT3A-conditioned medium, mouse C2C12, NPC library, primary screen (AID 1117326; in the data active means nuclear beta-catenin stimulation mostly above about 4.2%, no sharp cut-off; inactive means mostly below about 10%); conditions: stronger effect = higher value
# [3] = stimulators of insulin release from INS-1E, primary screen, cell-based, 5 mM glucose, NPC library (AID 1117329;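 active means compound raises insulin release from rat beta cells at 5 mM glucose, no numeric limit stated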); conditions: rat INS-1E insulin secretion, at 10 µM, stronger effect = higher value
# [4] = growth inhibition of GSK3B-pretreated HCT116 cells – cell-based, CellTiter-Glo, 0.2 to 20 µM (AID 1117336;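 active means compounds lowering colon cancer cell viability after pretreatment blocking the GSK3B kinase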); conditions: HCT116 viability after GSK3B inhibitor, at 20 µM, stronger effect = higher value
# [5] = inhibition of endothelial tube formation, primary screen, imaging, VEGF stimulated, CD31 staining, tube area, NPC library (AID 1117340;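 active means compound that reduces growth-factor-driven endothelial tube area in a mixed cell culture, no cutoff stated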); conditions: VEGF-stimulated ADSC/ECFC co-culture, at 10 µM, stronger effect = higher value
# [6] = GLP1 release stimulators, primary, NCI-H716, NPC library (AID 1117341;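 active means compound raises GLP1 secretion from the human gut endocrine cells, with no numeric limit stated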); conditions: NCI-H716 cells, at 10 µM, stronger effect = higher value
# [7] = HCT116 colon cancer cell growth inhibition, primary screen, CellTiter-Glo luminescence, NPC library (AID 1117342;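 active means compounds that lower survival of HCT116 colon cancer cells in the luminescence readout, no numeric limit stated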); conditions: at 20 µM (top of the series)
# [8] = reduced SW480 viability measured with CellTiter-Glo, NPC library, primary (AID 1117343;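 active means compounds that lower viability of the colon cancer cells in the luminescence readout, with no numeric limit stated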); conditions: CellTiter-Glo luminescence; at 20 µM (top of the series) unless noted
# [9] = NPC library primary testing for decreased DLD-1 cell viability via CellTiter-Glo (AID 1117346;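 active means compounds that lower survival of DLD-1 colon cancer cells in the luminescence readout, no cutoff given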); conditions: DLD-1 viability, CellTiter-Glo luminescence; at 20 µM (top of the series)
# [10] = EMT-state selective cytotoxicity in co-culture – imaging, PC-3E GFP, TEM4-18 mCherry, primary screen (AID 1345086;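 active means compounds killing one labelled cell type while sparing the other, by normalised counts and ratio limits, not self-fluorescent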;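 on all read-outs here: cells exposed to compound for 72 h before imaging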;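 on red/green cell ratio (normalised): normalised mesenchymal count divided by normalised epithelial count so high means epithelial killing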); conditions: PC-3E GFP / TEM4-18 mCherry co-culture, imaging cell counts, at 1 µM; for red/green cell ratio (normalised): actives lie on both sides, counts scaled to control wells, 1 = unselective
# [11] = viability loss with induced miR-34 in A549 – imaging, A549 dox-inducible miR-34, nuclei and caspase counts, primary screen (AID 1347080;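 active means compounds whose cell count with miR-34 switched on is under 0.7 times the count with it off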); conditions: A549 miR-34 inducible, Hoechst nuclei count, 48 h
# [12] = MELAS cybrid and Rieske KO viability enhancers – cell-based, MELAS cybrids, Rieske KO mouse fibroblasts, CellTiter-Glo, primary screen (AID 1508586;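 active means mean z-score across replicates of 1.96 or higher in either the MELAS or the Rieske mutant cell line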;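 further: z relative to plate mean and SD of compound and empty wells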); conditions: low glucose
# [13] = drug combination growth inhibition, ovarian cancer – cell-based, oncology-focused library, rucaparib conditional, profiling panel (AID 1508598); conditions: patient-derived ovarian cancer cells, CellTiter-Glo viability, 144 h, stronger effect = lower value
# [14] = target: NAD(+) hydrolase SARM1 (Homo sapiens) (UniProt Q6SZW1); experiment: blocking NAD cleavage by SARM1 SAM-TIR – cell lysate, NAD-Glo luminescence (AID 1508614;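 active means compound whose remaining NAD level is above about 45 nM, limit read from the data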); conditions: SAM-TIR HEK293T lysate NADase, at 1 µM, stronger effect = higher value
# [15] = growth inhibition, single agent or in combination, cell-based, chromothripsis tumors, cisplatin or BGB combos (AID 1671449; in the data active means inhibition above about 80%;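 further: cells exposed for 96 hours; 0% = vehicle DMSO and 100% = killing by high DMSO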); conditions: LFS_MB_P medulloblastoma cells
# [16] = growth inhibition, single agent and combos, cell-based, chromothripsis tumors, cisplatin or BGB combos (AID 1671450; in the data active means inhibition above about 80%;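 further: cells exposed to compound for four days; 0% = vehicle DMSO and 100% = cell killing by high DMSO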); conditions: HDN33 neuroblastoma cells, stronger effect = higher value
# [17] = growth inhibition, single agents and combos, ICB984, cell-based, cisplatin or BGB combos, synergistic combos for chromothripsis tumors (AID 1671451; call rule not given here;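 further: cells exposed for 96 hours before readout; 0% = vehicle DMSO and 100% = killing by high DMSO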); conditions: ICB984 medulloblastoma cells, drug combinations, stronger effect = higher value
# [18] = growth inhibition, single agents and combos, HTB85, cell-based, BGB or cisplatin IC20 combos, synergistic combos for chromothripsis tumors (AID 1671453; in the data active means inhibition above about 80%;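 further: cells exposed for 96 hours before readout; 0% = vehicle DMSO and 100% = high DMSO killing control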); conditions: HTB85 osteosarcoma cells, drug combinations, stronger effect = higher value
# [19] = growth inhibition, MDA-MB-436, cell-based, BGB or cisplatin combos, synergistic combos for chromothripsis tumors (AID 1671458; call rule not given here;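 further: cells exposed for 96 hours; 0% = vehicle DMSO and 100% = killing by high DMSO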); conditions: MDA-MB-436 breast carcinoma growth inhibition, drug combinations, stronger effect = higher value
# [20] = measured here: epithelial PC-3E GFP cell survival
# [21] = measured here: mesenchymal TEM4-18 mCherry cell survival
# Chain of NAD(+) hydrolase SARM1 (Homo sapiens) (Q6SZW1 whole entry, looked up): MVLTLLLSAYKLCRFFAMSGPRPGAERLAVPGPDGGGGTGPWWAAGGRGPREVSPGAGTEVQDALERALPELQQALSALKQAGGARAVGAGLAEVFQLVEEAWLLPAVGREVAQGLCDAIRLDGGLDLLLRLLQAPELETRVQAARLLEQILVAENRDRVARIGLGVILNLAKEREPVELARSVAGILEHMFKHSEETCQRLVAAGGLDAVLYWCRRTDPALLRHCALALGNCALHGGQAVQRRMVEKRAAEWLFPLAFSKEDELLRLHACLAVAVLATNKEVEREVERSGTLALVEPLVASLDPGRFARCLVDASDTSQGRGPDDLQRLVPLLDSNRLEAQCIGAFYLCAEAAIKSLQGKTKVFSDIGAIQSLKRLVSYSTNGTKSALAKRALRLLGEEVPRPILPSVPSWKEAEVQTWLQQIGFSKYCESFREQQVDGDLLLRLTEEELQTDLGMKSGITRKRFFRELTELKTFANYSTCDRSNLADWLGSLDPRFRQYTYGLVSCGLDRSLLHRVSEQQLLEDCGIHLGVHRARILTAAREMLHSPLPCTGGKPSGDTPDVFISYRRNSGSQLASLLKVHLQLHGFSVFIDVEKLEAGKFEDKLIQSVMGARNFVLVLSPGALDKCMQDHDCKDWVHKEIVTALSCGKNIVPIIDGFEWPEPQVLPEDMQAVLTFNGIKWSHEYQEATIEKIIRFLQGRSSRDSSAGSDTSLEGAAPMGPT
smiles,measurement,setting,value
COc1c(C)c2c(c(O)c1C/C=C(\C)CCC(=O)OCCN1CCOCC1)C(=O)OC2,parasite load remaining,[1],10.4% (inactive)
same,viability,[1],140%
same,nuclear beta-catenin stimulation,[2]; at 10 µM,19.6% (inactive)
same,nuclear beta-catenin stimulation,"[2]; stimulation, at 2 µM",28.6%
same,insulin secretion stimulation,[3],1.7% (inactive)
same,viability decrease,[4],98.3% (active)
same,tube area decrease,[5],79.8% (active)
same,GLP1 secretion stimulation,[6],0.3% (inactive)
same,inhibition of viability,[7],83.9% (active)
same,viability decrease (inhibition),[8],71.8% (active)
same,viability decrease (inhibition),[9],53.3% (active)
same,red/green cell ratio (normalised),[10],0.71 (inactive)
same,normalised cell number,[10]; [20],1.24
same,normalised cell number,[10]; [21],0.88
same,fold change,"[11]; stronger effect = lower value, cell number ratio, induced over uninduced",0.954 (inactive)
same,fold change,[11]; measured here: relative caspase fold change +Dox/-Dox,1.15
same,cell count,"[11]; measured here: total cells with miR-34 induction, stronger effect = lower value",3090
same,cell count,[11]; measured here: total cells without miR-34 induction,3240
same,z-score,"[12]; MELAS cybrid survival, CellTiter-Glo 48 h, stronger effect = higher value",-0.954 (inactive)
same,z-score,"[12]; Rieske KO mouse fibroblast survival, CellTiter-Glo 72 h",1.62
same,viability,"[13]; at 0.000305 µM, OCI-C5x cells, with rucaparib 10 µM, 100% = cells with rucaparib alone",104% (inactive)
same,viability,"[13]; at 0.000305 µM, OCI-C5x cells, without rucaparib",112% (inactive)
same,viability,"[13]; at 0.000305 µM, OCI-P5x cells, with rucaparib 20 µM, 100% = cells with rucaparib alone",90.9% (active)
same,viability,"[13]; at 0.000305 µM, OCI-P5x cells, without rucaparib",100% (inactive)
same,viability,"[13]; at 0.00122 µM, OCI-C5x cells, with rucaparib 10 µM, 100% = cells with rucaparib alone",119% (inactive)
same,viability,"[13]; at 0.00122 µM, OCI-C5x cells, without rucaparib",108% (inactive)
same,viability,"[13]; at 0.00122 µM, OCI-P5x cells, with rucaparib 20 µM, 100% = cells with rucaparib alone",95.2% (active)
same,viability,"[13]; at 0.00122 µM, OCI-P5x cells, without rucaparib",104% (inactive)
same,viability,"[13]; at 0.00488 µM, OCI-C5x cells, with rucaparib 10 µM, 100% = cells with rucaparib alone",122% (inactive)
same,viability,"[13]; at 0.00488 µM, OCI-C5x cells, without rucaparib",110% (inactive)
same,viability,"[13]; at 0.00488 µM, OCI-P5x cells, with rucaparib 20 µM, 100% = cells with rucaparib alone",101% (inactive)
same,viability,"[13]; at 0.00488 µM, OCI-P5x cells, without rucaparib",108% (inactive)
same,viability,"[13]; at 0.0195 µM, OCI-C5x cells, with rucaparib 10 µM, 100% = cells with rucaparib alone",115% (inactive)
same,viability,"[13]; at 0.0195 µM, OCI-C5x cells, without rucaparib",113% (inactive)
same,viability,"[13]; at 0.0195 µM, OCI-P5x cells, with rucaparib 20 µM, 100% = cells with rucaparib alone",108% (inactive)
same,viability,"[13]; at 0.0195 µM, OCI-P5x cells, without rucaparib",109% (inactive)
same,viability,"[13]; at 0.0781 µM, OCI-C5x cells, with rucaparib 10 µM, 100% = cells with rucaparib alone",146% (inactive)
same,viability,"[13]; at 0.0781 µM, OCI-C5x cells, without rucaparib",149% (inactive)
same,viability,"[13]; at 0.0781 µM, OCI-P5x cells, with rucaparib 20 µM, 100% = cells with rucaparib alone",107% (inactive)
same,viability,"[13]; at 0.0781 µM, OCI-P5x cells, without rucaparib",87.7% (active)
same,viability,"[13]; at 0.313 µM, OCI-C5x cells, with rucaparib 10 µM, 100% = cells with rucaparib alone",172% (inactive)
same,viability,"[13]; at 0.313 µM, OCI-C5x cells, without rucaparib",147% (inactive)
same,viability,"[13]; at 0.313 µM, OCI-P5x cells, with rucaparib 20 µM, 100% = cells with rucaparib alone",89.1% (active)
same,viability,"[13]; at 0.313 µM, OCI-P5x cells, without rucaparib",63.2% (active)
same,viability,"[13]; at 1.25 µM, OCI-C5x cells, with rucaparib 10 µM, 100% = cells with rucaparib alone",157% (inactive)
same,viability,"[13]; at 1.25 µM, OCI-C5x cells, without rucaparib",110% (inactive)
same,viability,"[13]; at 1.25 µM, OCI-P5x cells, with rucaparib 20 µM, 100% = cells with rucaparib alone",74.3% (active)
same,viability,"[13]; at 1.25 µM, OCI-P5x cells, without rucaparib",42.1% (active)
same,viability,"[13]; at 5 µM, OCI-C5x cells, with rucaparib 10 µM, 100% = cells with rucaparib alone",69% (active)
same,viability,"[13]; at 5 µM, OCI-C5x cells, without rucaparib",52.7% (active)
same,viability,"[13]; at 5 µM, OCI-P5x cells, with rucaparib 20 µM, 100% = cells with rucaparib alone",52.6% (active)
same,viability,"[13]; at 5 µM, OCI-P5x cells, without rucaparib",30.9% (active)
same,remaining NAD,[14],10 nM (inactive)
CN1CCN(c2c(F)cc3c(=O)c(C(=O)O)cn4c3c2OCN4C)CC1,nuclear beta-catenin stimulation,[2]; at 10 µM,-0.6% (inactive)
same,nuclear beta-catenin stimulation,"[2]; stimulation, at 2 µM",-2.1%
same,insulin secretion stimulation,[3],-0.9% (inactive)
same,viability decrease,[4],7.3% (inactive)
same,tube area decrease,[5],-6.4% (inactive)
same,GLP1 secretion stimulation,[6],-0.1% (inactive)
same,inhibition of viability,[7],1.5% (inactive)
same,viability decrease (inhibition),[8],-15.8% (inactive)
same,viability decrease (inhibition),[9],-5% (inactive)
same,red/green cell ratio (normalised),[10],0.85 (inactive)
same,normalised cell number,[10]; [20],1.17
same,normalised cell number,[10]; [21],1
same,inhibition,"[15]; at 0.5 µM, stronger effect = higher value",-17.7% (inactive)
same,inhibition,"[15]; measured here: combination with BGB IC20, at 0.005 µM",-16.9%
same,inhibition,"[15]; measured here: combination with BGB IC40, at 0.005 µM",-17.4%
same,inhibition,"[15]; measured here: combination with BGB IC40, at 0.05 µM",-36.9%
same,inhibition,"[15]; measured here: combination with cisplatin, at 0.5 µM, stronger effect = higher value",-51.4%
same,inhibition,"[15]; measured here: combination with cisplatin, at 5 µM, stronger effect = higher value",-32.3%
same,inhibition,"[16]; BGB combo, at 5 µM",5.71%
same,inhibition,[16]; at 0.5 µM,-7.25% (inactive)
same,inhibition,"[16]; cisplatin combo, at 5 µM",-1.82%
same,inhibition,"[16]; measured here: with BGB IC20 combination, at 0.5 µM",5.2%
same,inhibition,"[16]; measured here: with cisplatin IC20 combination, at 0.5 µM",-12.1%
same,inhibition,"[16]; single agent, at 5 µM",-9.4%
same,inhibition,"[17]; BGB IC20 combo, at 0.005 µM",9.65%
same,inhibition,"[17]; BGB IC40 combo, at 0.005 µM",-1.21%
same,inhibition,"[17]; BGB IC40 combo, at 0.05 µM",1.28%
same,inhibition,[17]; at 0.5 µM,-28.8% (inactive)
same,inhibition,"[17]; cisplatin combo, at 0.05 µM",-1.48%
same,inhibition,"[17]; cisplatin combo, at 0.5 µM",-25.3%
same,inhibition,"[17]; cisplatin combo, at 5 µM",-7.68%
same,inhibition,"[17]; measured here: 5 uM single agent, at 5 µM",-17.3%
same,inhibition,[18]; at 0.5 µM,-12.7% (inactive)
same,inhibition,"[18]; measured here: with BGB IC20, at 0.5 µM",-22.2%
same,inhibition,"[18]; measured here: with BGB IC20, at 5 µM",-21.7%
same,inhibition,"[18]; measured here: with cisplatin IC20, at 0.5 µM",-26.4%
same,inhibition,"[18]; measured here: with cisplatin IC20, at 5 µM",-29.4%
same,inhibition,"[18]; single agent, at 5 µM",-8.81%
same,inhibition,[19]; at 0.5 µM,-16.5% (inactive)
same,inhibition,"[19]; measured here: BGB combination, at 0.5 µM",-13.3%
same,inhibition,"[19]; measured here: BGB combination, at 5 µM",-9.95%
same,inhibition,"[19]; measured here: cisplatin combination, at 0.5 µM",-29.6%
same,inhibition,"[19]; measured here: cisplatin combination, at 5 µM",-33.2%
